Source: PubChem (Broad Institute)
Pf Dd2 growth: P. falciparum Dd2 growth inhibition | SYBR Green, 72 h; active compounds read low | activity change, % at 10 µM | actives 2.3% (n = 94,000) | AID 1159554; in the data active means activity change below about -80%; inconclusive means no clear call, values can overlap the other calls
C diff HTS: blocks growth of Clostridium difficile; Clostridium difficile clinical isolate growth, OD600, 24 h; active compounds read low; growth activity, negative = inhibition, % at 16 µg/mL (by protocol); actives 0.25% (n = 86,000);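 active means mean growth activity at or below -80% and every replicate also at or below -80%; inconclusive means mean at or below -80% but some replicate above -80%; inactive means mean growth activity above -80%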;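 further: 0% = DMSO wells and -100% = levofloxacin 16 µg/mL wells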
T cruzi growth-1: T. cruzi proliferation inhibition. T. cruzi beta-gal in NIH3T3, GalScreen luminescence, 90 h. inhibition, % at 8.34 µM. actives 5.9% (n = 77,000). AID 624255;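 active means mean inhibition above about 93%, with at least 55% of replicates each passing it, limit read from the data, passing the limit was not always enough; inconclusive means only one of those two conditions holds; inactive means neither condition holds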
T cruzi growth-2: inhibitors of T. cruzi proliferation | T. cruzi beta-gal in NIH3T3, GalScreen luminescence, 90 h | actives 72% (n = 5,600) | inhibition, % at 8.35 µM | shares compounds with T cruzi growth-1;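 active means mean replicate inhibition above about 95% and at least 55% of replicates individually reaching it, limit read from the data; inconclusive means only one of the two criteria is met; inactive means neither criterion is met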
T cruzi growth-3: Trypanosoma cruzi proliferation inhibition; inhibition, % at 2.09 µM; T. cruzi beta-gal in NIH3T3, GalScreen luminescence, 90 h; actives 21% (n = 5,600); shares compounds with T cruzi growth-1;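 active means mean inhibition above about 95%, with at least 55% of replicates also reaching it, limit read from the data; inconclusive means meets just one of the two conditions; inactive means meets neither condition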;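 further: plate controls were neutral control median for no effect and positive control median for full effect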
NIH3T3 tox: cytotoxicity in mouse NIH/3T3 fibroblasts. AID 651742. cytotoxicity (signal decrease), % at 8.35 µM. actives 14% (n = 5,600). shares compounds with T cruzi growth-1. NIH/3T3 viability, CellTiter-Glo ATP luminescence, 90 h;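 active means mean signal decrease across replicates above about 35% based on untreated-well scatter, with enough replicates individually passing, limit read from the data; inconclusive means no rule stated though some were filed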;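 further: 0% = median of neutral control wells and 100% = median of positive control wells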
3T3 cytotox 2: cytotoxicity in mouse NIH/3T3 fibroblasts | shares compounds with T cruzi growth-1 | NIH/3T3 viability, CellTiter-Glo ATP luminescence, 90 h | inhibition, % at 24.9 µM | actives 56% (n = 5,600);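 active means mean loss of cell viability signal at or above a set limit, and enough replicates individually reaching it; inconclusive means meets only the mean limit or only the replicate share; inactive means meets neither condition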;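 further: 0% = median of neutral control wells and 100% = median of positive control wells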
The depositor's hits bear a star; ? = inconclusive; . = not tested or not shown. Sampled rows, rich in hits. Any-hit rate of the full collection: about 6.8%.

SMILES	Pf Dd2 growth	C diff HTS	T cruzi growth-1	T cruzi growth-2	T cruzi growth-3	NIH3T3 tox	3T3 cytotox 2
C[C@H](CO)N1C[C@H](C)[C@@H](CN(C)Cc2ccncc2)Oc2ccc(NC(=O)C3CCCCC3)cc2C1=O	13	-2	48	.	.	.	.
CNC[C@H]1OCCCC[C@H](C)Oc2ccc(NS(C)(=O)=O)cc2C(=O)N([C@H](C)CO)C[C@@H]1C	-9	2	4	.	.	.	.
C[C@H]1CN([C@@H](C)CO)C(=O)c2cccc(NC(=O)CCCCCC(=O)Nc3ccccc3N)c2O[C@@H]1CN(C)CC1CC1	-78	-17	.	.	.	.	.
C[C@H](CO)N1C[C@H](C)[C@@H](CN(C)S(C)(=O)=O)Oc2cc(C#CC3CCCC3)ccc2S1(=O)=O	-11	.	123*	102*	36	20	66*
C[C@@H]1CN([C@@H](C)CO)C(=O)c2ccccc2-c2ccccc2CO[C@H]1CN(C)C(=O)[C@H](C)c1ccccc1	12	5	-19	.	.	.	.
C[C@H](CO)N1C[C@H](C)[C@H](CN(C)C(=O)Nc2cccc(F)c2)OCc2ccccc2-c2c(n(C)c3ccccc23)C1=O	-35	.	-19	.	.	.	.
C[C@H]1CN([C@@H](C)CO)C(=O)Cc2cc(NC(=O)Nc3ccc(F)cc3)ccc2O[C@@H]1CN(C)S(=O)(=O)c1cccs1	1	-3	22	.	.	.	.
C[C@H](CO)N1C[C@H](C)[C@@H](CN(C)C(=O)Nc2cc(F)ccc2F)Oc2cc(-c3ccc(C#N)cc3)ccc2S1(=O)=O	-58	5	118*	101*	28	46*	83*
COc1ccc2c3c([nH]c2c1)[C@@H](CO)N(Cc1ccccc1)CC31CCN(CC2CC2)CC1	-78	18	.	.	.	.	.
COc1ccc(CN(C)C[C@H]2Oc3ccc(NC(=O)Cc4cn(C)c5ccccc45)cc3C(=O)N([C@@H](C)CO)C[C@H]2C)cc1	9	-5	49	.	.	.	.
C[C@@H]1CN([C@@H](C)CO)S(=O)(=O)c2ccc(C3=CCCC3)cc2O[C@@H]1CN(C)C(=O)c1ccccc1	-33	-6	100*	114*	86	13	18
CC(C)C#Cc1ccc2c(c1)O[C@@H](CN(C)Cc1ccccc1)[C@@H](C)CN([C@H](C)CO)S2(=O)=O	-39	16	111*	107*	79	2	104*
C[C@@H]1CN([C@H](C)CO)C(=O)c2c(c3ccccc3n2C)-c2ccccc2CO[C@@H]1CN(C)S(=O)(=O)c1cccc(F)c1	-69	5	67	.	.	.	.
CCC(=O)NC[C@@H]1[C@H](c2ccc(-c3cccc(F)c3)cc2)[C@H](CO)N1C(=O)CC	12	-10	?	12	-19	-8	-10
Cc1ccc(S(=O)(=O)N(C)C[C@H]2Oc3c(cccc3N(C)C)C(=O)N([C@H](C)CO)C[C@@H]2C)cc1	0	6	?	99*	15	8	28*
COCC#Cc1ccc2c(c1)O[C@H](CN(C)S(=O)(=O)c1ccc(C)cc1)[C@H](C)CN([C@H](C)CO)S2(=O)=O	-34	7	76	.	.	.	.
Cc1cccc(-c2ccc([C@@H]3[C@@H](CO)N4C(=O)CN(C(=O)c5ccc6c(c5)OCO6)C[C@H]34)cc2)c1	-6	-11	.	.	.	.	.
CN(C)CC(=O)N1CCCCN2[C@H](CO)[C@H](c3ccc(-c4cccnc4)cc3)[C@@H]2C1	-16	5	64	.	.	.	.
CN(C[C@@H]1[C@@H](c2ccccc2)[C@H](CO)N1Cc1ccccn1)S(C)(=O)=O	2	-3	47	.	.	.	.
C[C@H](CO)N1C[C@H](C)[C@H](CN(C)CC2CCOCC2)Oc2ncc(C#Cc3ccccc3)cc2C1=O	-8	6	30	.	.	.	.
O=C(Nc1ccc(C(F)(F)F)cc1)Nc1ccc2c(c1)[C@H]1C[C@H](CC(=O)N3CCc4ccccc4C3)O[C@H](CO)[C@H]1O2	-70	22	?	85	110*	54*	106*
C[C@H](CO)N1C[C@H](C)[C@H](CN(C)C(=O)Nc2ccccc2)Oc2c(NC(=O)Nc3cccc4ccccc34)cccc2C1=O	-24	0	110*	107*	81	8	41*
COc1cccc(-c2ccc3c(c2)[C@H]2[C@H](CCN2C(=O)CC2CC2)[C@H](CO)N3C)c1	-9	-2	9	.	.	.	.
O=C(Nc1ccc(Cl)cc1)N1C[C@H]2[C@@H](c3ccccc31)[C@H](CO)N2CC1CCCCC1	-37	39	81	.	.	.	.
Cc1noc(C)c1S(=O)(=O)N(C)C[C@H]1OCCCC[C@H](C)Oc2ccc(NS(=O)(=O)c3ccc(Cl)cc3)cc2C(=O)N([C@@H](C)CO)C[C@@H]1C	-50	-1	94	.	.	.	.
SMILES	Pf Dd2 growth	C diff HTS	T cruzi growth-1	T cruzi growth-2	T cruzi growth-3	NIH3T3 tox	3T3 cytotox 2
CN(C)CCCNC(=O)C[C@@H]1CC[C@@H]2[C@H](COc3ccc(NC(=O)c4ccccc4F)cc3C(=O)N2C)O1	11	-3	-2	.	.	.	.
COc1ccc(NC(=O)N(C)C[C@H]2Oc3ccc(NS(C)(=O)=O)cc3CC(=O)N([C@H](C)CO)C[C@H]2C)cc1	4	-4	27	.	.	.	.
COCC(=O)N1[C@H](C#N)[C@H](c2ccc(C#CCC3CCCC3)cc2)[C@H]1CO	8	-21	88	.	.	.	.
CCC(=O)N1CC(=O)N2[C@H](CO)[C@H](c3ccc(C#Cc4cccc(OC)c4)cc3)[C@@H]2C1	2	10	.	.	.	.	.
COc1ccc(NC(=O)Nc2ccc3c(c2)C(=O)N([C@@H](C)CO)C[C@H](C)[C@@H](CN(C)C)OCCCC[C@H](C)O3)cc1	-1	-1	-7	.	.	.	.
N#C[C@@H]1[C@H](c2ccc(C#CC3CC3)cc2)[C@@H](CO)N1S(=O)(=O)c1ccccc1	-70	-3	?	103*	109*	8	-4
CS(=O)(=O)N1[C@H](C#N)[C@H](c2ccc(C#CC3CCCC3)cc2)[C@@H]1CO	-24	-4	99*	103*	89	20	35*
C[C@@H]1CN([C@H](C)CO)S(=O)(=O)c2ccc(C#CC3CC3)cc2O[C@H]1CN(C)CC1CCOCC1	-10	-4	?	101*	27	50*	91*
CCCC#Cc1cnc2c(c1)C(=O)N([C@@H](C)CO)C[C@H](C)[C@@H](CN(C)C(=O)c1cccnc1)O2	3	-7	21	.	.	.	.
COc1ccc2c3c(n(C)c2c1)[C@H](CO)N(C(=O)c1ccc(F)cc1)CC31CN(C(=O)Nc2ccc(F)cc2)C1	-76	10	.	.	.	.	.
C[C@@H]1CCCCO[C@@H](CN(C)Cc2ccc(C(F)(F)F)cc2)[C@@H](C)CN([C@H](C)CO)C(=O)c2cc(NC(=O)Nc3cccc4ccccc34)ccc2O1	31	6	102*	104*	32	10	10
COc1ccc(NC(=O)Nc2ccc3c(c2)C(=O)N([C@@H](C)CO)C[C@@H](C)[C@H](CN(C)S(=O)(=O)c2ccc(Cl)cc2)OCCCC[C@@H](C)O3)cc1	-64	1	113*	107*	107*	-18	15
CCN1[C@@H]2c3ccc(-c4ccccc4OC)c(=O)n3C[C@@H]2[C@@H](CO)[C@@H]1C(=O)Nc1nccs1	6	4	87	.	.	.	.
COc1ccc(CN(C)C[C@H]2Oc3ccc(NC(=O)Nc4cccc5ccccc45)cc3C(=O)N([C@@H](C)CO)C[C@@H]2C)cc1	-3	-5	17	.	.	.	.
Cc1noc(C)c1S(=O)(=O)Nc1ccc2c(c1)C(=O)N([C@@H](C)CO)C[C@H](C)[C@H](CN(C)Cc1ccc(C(F)(F)F)cc1)OCCCC[C@H](C)O2	-43	.	100*	96*	67	15	105*
